“And” between values parts separate entries of the source, which are not always exact repeats. Identical values can stand only once. Records with an inconclusive call do not appear. The source made the active and inactive calls. How the source made its calls, unless noted: active means hit-call score of the fitted dose curve at least 0.9, where 1 is the maximum; inconclusive means response in the unintended direction; inactive means score below 0.9.
Key:
[1] = TOX21_p53_BLA_p2_viability: Viability Assessment in the Tox21 HCT-116 p53 Agonism Beta-lactamase Assay, Phase 2 (AID 2283591);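 further: actives lower the ATP signal meaning cytotoxicity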
Outline: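 HCT116 p53-bla cells, 4000/well, dosed after 5 h plating (217-fold dilution of DMSO stocks) and incubated 16 h at 37C. Viability taken as cellular ATP by CellTiter-Glo luminescence after 30 min RT; signal loss marks cytotoxicity.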

[2] = TOX21_p53_BLA_p3_viability: Viability Assessment in the Tox21 HCT-116 p53 Agonism Beta-lactamase Assay, Phase 3 (AID 2283593);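 further: cells exposed to compound for 16 h before reading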
Outline: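 HCT116 cells, 4000/well, dosed 5 h after plating by pin transfer (217-fold dilution from DMSO stock) and incubated 16 h at 37C, 5% CO2. Viability read as ATP luminescence with CellTiter-Glo after 30 min at room temperature.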

[3] = target: Cellular tumor antigen p53 (Homo sapiens) (UniProt P04637); assay: TOX21_p53_BLA_p3_ratio: Tox21 HCT-116 p53 Agonism Beta-lactamase Assay, Ratio, Phase 3 (AID 2283596)
Chain of Cellular tumor antigen p53 (Homo sapiens) (P04637 whole entry, looked up): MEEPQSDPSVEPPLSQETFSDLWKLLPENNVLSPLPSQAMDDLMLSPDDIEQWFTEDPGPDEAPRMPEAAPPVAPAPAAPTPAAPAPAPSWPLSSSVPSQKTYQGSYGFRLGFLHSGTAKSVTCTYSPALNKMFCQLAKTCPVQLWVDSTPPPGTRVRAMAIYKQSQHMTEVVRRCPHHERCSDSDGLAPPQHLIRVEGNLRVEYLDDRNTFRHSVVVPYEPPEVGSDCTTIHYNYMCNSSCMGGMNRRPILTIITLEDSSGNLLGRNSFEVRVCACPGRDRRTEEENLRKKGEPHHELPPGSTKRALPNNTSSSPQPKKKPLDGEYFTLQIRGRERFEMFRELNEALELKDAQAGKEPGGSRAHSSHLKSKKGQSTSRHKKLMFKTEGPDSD
Outline: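 HCT116 p53-bla cells (4000/well) given compound in DMSO (217-fold dilution) after 5 h, incubated 16 h at 37C. CCF4-AM substrate 2 h at room temperature; 460/530 nm emission ratio, gain fitted against DMSO.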

[4] = TOX21_p53_BLA_p4_viability: Viability Assessment in the Tox21 HCT-116 p53 Agonism Beta-lactamase Assay, Phase 4 (AID 2283597);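 further: hits lower the luminescence signal meaning cytotoxicity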
Outline: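 Compound exposure of HCT116 cells lasts 16 h at 37C, 5% CO2, with DMSO stocks diluted 217-fold. Cellular ATP is then quantified by CellTiter-Glo luminescence after 30 min at room temperature.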

[5] = target: Cellular tumor antigen p53 (Homo sapiens) (UniProt P04637); assay: TOX21_p53_BLA_p5_ratio: Tox21 HCT-116 p53 Agonism Beta-lactamase Assay, Ratio, Phase 5 (AID 2283599)
Outline: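 HCT-116 p53-bla cells (4000/well) plated 5 h, dosed with compound (217-fold DMSO dilution) for 16 h at 37 C; CCF4-AM substrate 2 h at room temperature. Activity is the 460/530 nm emission ratio (405 nm excitation), fitted in gain-of-signal direction versus DMSO.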

[6] = TOX21_p53_BLA_p5_viability: Viability Assessment in the Tox21 HCT-116 p53 Agonism Beta-lactamase Assay, Phase 5 (AID 2283600)
Outline: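 Counter-readout for cytotoxicity: ATP-dependent luminescence from CellTiter-Glo, read in the beta-lactamase wells after 30 min at RT, following a 16 h compound exposure at 37C.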

[7] = target: Cellular tumor antigen p53 (Homo sapiens) (UniProt P04637); assay: TOX21_p53_BLA_p4_ratio: Tox21 HCT-116 p53 Agonism Beta-lactamase Assay, Ratio, Phase 4 (AID 2283601)
Outline: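 HCT-116 p53 beta-lactamase reporter cells (4000/well) preincubated 5 h, then compound (217-fold dilution of DMSO stock) for 16 h at 37C. CCF4-AM substrate added 2 h at room temperature; 460/530 nm emission ratio fitted upward versus DMSO.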

[8] = system: Thyroperoxidase (TPO), gene 54314; assay: CCTE_Simmons_AUR_rTPO: CCTE's Amplex UltraRed Assay for Thyroperoxidase (TPO) Inhibition, Simmons Lab (AID 2283662);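 further: potency for loss of signal meaning inhibition of peroxidase activity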
Outline: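 Endpoint is decreased Amplex UltraRed fluorescence after a 30-min, 37C reaction of rat thyroid microsomes with 300 uM H2O2. Eight test concentrations (5 nM–87.5 uM final) in 0.5% DMSO, three biological replicates each.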

[9] = CCTE_Simmons_CellTiterGLO_HEK293T: Viability Assessment in CCTE's Assays for Thyroperoxidase (TPO) Inhibition, Simmons Lab (AID 2283665);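 further: cells exposed to compound for 24 h before readout; actives reduce ATP signal below DMSO vehicle meaning cytotoxicity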
Outline: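 HEK293T cells in DMEM with 1% FBS, dosed 24 h at 37C with 8 concentrations, 5 nM–87.5 uM final, 0.5% DMSO. ATP measured by CellTiter Glo luminescence; loss of signal vs DMSO, three biological replicates.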

[10] = CEETOX_H295R_MTT_cell_viability: Viability Assessment in the CeeTox HT-H295R MTT Assay (AID 2283718; active means hit-call score of the fitted dose curve at least 0.9, where 1 is the maximum; inactive means score below 0.9;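 further: curve fitted both ways so AC50 may mark viability loss or gain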)
Outline: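 Human H295R adrenal cells, prestimulated 48 h with 10 uM forskolin, were exposed 48 h to chemicals in 0.1% DMSO. Viability was measured in the same wells by MTT (0.5 mg/ml, 4 h, 37 C), absorbance 570/650 nm, as percent of controls.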

[11] = target: Luciferin 4-monooxygenase (Photinus pyralis) (UniProt P08659); assay: CCTE_Simmons_QuantiLum_inhib_2: CCTE's Firefly Luciferase Inhibition Assay, Simmons Lab (AID 2283767);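 further: potency for inhibitors that lower luciferase luminescence relative to DMSO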
Chain of Luciferin 4-monooxygenase (Photinus pyralis) (P08659 whole entry, looked up): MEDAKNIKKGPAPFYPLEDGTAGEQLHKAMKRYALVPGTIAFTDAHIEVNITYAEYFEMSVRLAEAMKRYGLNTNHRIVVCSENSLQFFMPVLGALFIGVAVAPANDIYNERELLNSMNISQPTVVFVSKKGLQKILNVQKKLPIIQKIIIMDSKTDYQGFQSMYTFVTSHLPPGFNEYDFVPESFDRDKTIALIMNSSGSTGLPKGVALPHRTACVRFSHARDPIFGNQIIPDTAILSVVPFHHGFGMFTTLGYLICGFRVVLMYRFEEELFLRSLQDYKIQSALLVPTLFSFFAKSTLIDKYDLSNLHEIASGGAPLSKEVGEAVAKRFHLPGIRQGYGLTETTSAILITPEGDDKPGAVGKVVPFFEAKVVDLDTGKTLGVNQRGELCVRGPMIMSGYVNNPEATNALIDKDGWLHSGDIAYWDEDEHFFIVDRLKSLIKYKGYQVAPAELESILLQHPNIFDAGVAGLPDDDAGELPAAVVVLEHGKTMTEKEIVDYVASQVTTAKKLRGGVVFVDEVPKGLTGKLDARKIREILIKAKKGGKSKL
Outline: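 Cell-free recombinant firefly luciferase (5 ng/well) in 200mM potassium phosphate with 1 mg/ml BSA, 30 min at 37C with 8 concentrations from 5 nM to 87.5 uM [final], 0.5% DMSO. Luminescence read after D-luciferin (150uM)/dATP (147uM) reagent injection, pH 7.8; triplicates.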

[12] = ACEA_AR_agonist_AUC_viability: ACEA Biosciences xCELLigence Real-Time Cell Analysis on Androgen Receptor Agonism for Viability (AID 2283775)
Outline: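 Real-time impedance tracking of 22Rv1 growth, readings every 5 min for 5 h then hourly; area-under-curve viability endpoint at 80 hours, relative to DMSO. Compounds at eight concentrations, 1:4 steps, top 100 uM, n = 2.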

[13] = ACEA_AR_antagonist_AUC_viability: ACEA Biosciences xCELLigence Real-Time Cell Analysis on Androgen Receptor Antagonism for Viability (AID 2283776);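 further: 22Rv1 human prostate cancer cells growing on impedance electrode plates; hits lower the growth signal relative to DMSO meaning cytotoxicity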
Outline: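 Viability endpoint from label-free cell-index monitoring: 22Rv1 cultures treated with an eight-point 1:4 dilution series starting at 100 uM final, AUC at 80 h fitted against DMSO.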

[14] = system: zebrafish Androgen Receptor (AR), gene 100005148; assay: ATG_zfAR_XSP1: Attagene TRANS-FACTORIAL Multi-Species (XSP1) HepG2 Assay for zebrafish Androgen Receptor (AR) (AID 2283771)
Outline: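 HepG2 cells were transiently transfected with a zebrafish AR-GAL4 reporter system and partially stimulated with 3 nM 6-alpha-fluorotestosterone. Reporter mRNA was measured after 24 h dosing by RT-PCR with capillary electrophoresis, and gain-of-signal was fitted relative to DMSO.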

[15] = target: zebrafish Estrogen Receptor (ESR1), esr1 (gene 259252) (UniProt P57717); assay: ATG_zfER1_XSP1: Attagene TRANS-FACTORIAL Multi-Species (XSP1) HepG2 Assay for zebrafish Estrogen Receptor (ESR1) (AID 2283772)
Chain of zebrafish Estrogen Receptor (ESR1), esr1 (gene 259252) (P57717 whole entry, looked up, the tested form may be a part): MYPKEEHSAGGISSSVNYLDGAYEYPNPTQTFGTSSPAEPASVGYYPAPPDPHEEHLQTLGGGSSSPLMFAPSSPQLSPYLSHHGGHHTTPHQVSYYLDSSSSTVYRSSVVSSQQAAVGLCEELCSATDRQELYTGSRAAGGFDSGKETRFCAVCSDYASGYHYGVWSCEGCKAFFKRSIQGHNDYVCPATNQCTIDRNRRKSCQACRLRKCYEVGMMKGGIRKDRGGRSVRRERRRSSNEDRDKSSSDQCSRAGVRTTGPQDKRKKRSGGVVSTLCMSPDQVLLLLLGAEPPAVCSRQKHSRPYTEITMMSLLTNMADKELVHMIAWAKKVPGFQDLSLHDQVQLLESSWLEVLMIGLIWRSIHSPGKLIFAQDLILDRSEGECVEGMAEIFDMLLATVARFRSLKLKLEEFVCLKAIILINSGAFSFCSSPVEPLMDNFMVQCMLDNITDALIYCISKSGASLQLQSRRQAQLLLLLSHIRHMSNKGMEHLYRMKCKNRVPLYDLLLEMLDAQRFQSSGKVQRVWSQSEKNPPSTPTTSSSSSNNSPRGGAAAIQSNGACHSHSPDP
Outline: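 Exogenous chimeric receptor-GAL4 activity is measured in transiently transfected human HepG2 liver cells after 24 h compound exposure. Reporter transcripts are detected by RT-PCR and fluorescent capillary electrophoresis, analysed for signal gain relative to DMSO.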

[16] = system: zebrafish Estrogen Receptor (ESR2B), gene 317733; assay: ATG_zfER2b_XSP1: Attagene TRANS-FACTORIAL Multi-Species (XSP1) HepG2 Assay for zebrafish Estrogen Receptor (ESR2B) (AID 2283773)
Outline: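 HepG2 cells transiently transfected with GAL4-UAS reporter units for chimeric zebrafish ER2b-Gal4, with 3 nM 6-alpha-fluorotestosterone present; reporter mRNA measured 24 h after dosing by RT-PCR and capillary electrophoresis, gain versus DMSO.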

[17] = system: frog Estrogen Receptor (ESR2), gene 100174814; assay: ATG_frER2_XSP1: Attagene TRANS-FACTORIAL Multi-Species (XSP1) HepG2 Assay for frog Estrogen Receptor (ESR2) (AID 2283774)
Outline: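 HepG2 cells transiently transfected with GAL4-UAS reporter units expressing chimeric frog ER-Gal4; 3 nM 6-alpha-fluorotestosterone present. After 24 h dosing, reporter mRNA quantified by RT-PCR and capillary electrophoresis; gain-of-signal fitted relative to DMSO.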

[18] = system: frog Estrogen Receptor (ESR1), gene 398734; assay: ATG_frER1_XSP1: Attagene TRANS-FACTORIAL Multi-Species (XSP1) HepG2 Assay for frog Estrogen Receptor (ESR1) (AID 2283777)
Outline: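 HepG2 cells transiently transfected with frog ER–GAL4 chimera and GAL4-UAS reporter, with 3 nM 6-alpha-fluorotestosterone present; 24 h dosing, reporter mRNA quantified by RT-PCR and capillary electrophoresis, gain of signal versus DMSO.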

[19] = system: zebrafish Estrogen Receptor (ESR2A), gene 317734; assay: ATG_zfER2a_XSP1: Attagene TRANS-FACTORIAL Multi-Species (XSP1) HepG2 Assay for zebrafish Estrogen Receptor (ESR2A) (AID 2283778)
Outline: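 HepG2 cells transiently transfected with GAL4-UAS reporter units driven by a zebrafish ESR2A–Gal4 chimera; 24 h compound exposure with 3 nM 6-alpha-fluorotestosterone present. Reporter mRNA measured by RT-PCR with fluorescent capillary electrophoresis, fitted positive versus DMSO.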

[20] = target: chicken Estrogen Receptor (ESR1), ESR1 (gene 396099) (UniProt P06212); assay: ATG_chERa_XSP1: Attagene TRANS-FACTORIAL Multi-Species (XSP1) HepG2 Assay for chicken Estrogen Receptor (ESR1) (AID 2283779)
Chain of chicken Estrogen Receptor (ESR1), ESR1 (gene 396099) (P06212 whole entry, looked up, the tested form may be a part): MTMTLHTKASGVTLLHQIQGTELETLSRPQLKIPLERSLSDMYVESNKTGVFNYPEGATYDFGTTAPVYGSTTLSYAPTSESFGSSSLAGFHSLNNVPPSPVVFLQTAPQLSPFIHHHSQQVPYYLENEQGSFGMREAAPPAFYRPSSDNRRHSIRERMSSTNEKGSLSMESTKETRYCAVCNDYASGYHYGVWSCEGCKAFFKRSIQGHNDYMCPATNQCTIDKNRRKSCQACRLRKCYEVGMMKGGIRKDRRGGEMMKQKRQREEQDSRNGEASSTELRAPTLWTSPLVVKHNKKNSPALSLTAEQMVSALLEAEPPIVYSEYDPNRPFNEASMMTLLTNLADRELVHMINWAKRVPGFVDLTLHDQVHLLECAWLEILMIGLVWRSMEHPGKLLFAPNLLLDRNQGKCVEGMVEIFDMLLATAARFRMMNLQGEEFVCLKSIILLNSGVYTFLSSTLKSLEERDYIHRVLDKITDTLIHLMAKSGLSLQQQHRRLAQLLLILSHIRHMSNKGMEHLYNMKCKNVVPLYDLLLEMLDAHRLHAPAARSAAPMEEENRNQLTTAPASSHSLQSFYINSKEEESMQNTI
Outline: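 HepG2 cells transiently transfected with GAL4-UAS reporter units for chimeric chicken ERα-Gal4, dosed 24 h with 3 nM 6-alpha-fluorotestosterone present. Reporter mRNA by RT-PCR and capillary electrophoresis; gain-of-signal fit versus DMSO.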

Measured: AC50

CCCCCCCCCCCCCCCC[N+](C)(C)Cc1ccccc1
inactive: [3]
active: [1] 42.5 µM and 23 µM | [2] 33.5 µM and 9 µM | [4] 25.9 µM and 27.1 µM | [5] 75.8 µM and 38.4 µM | [6] 57.9 µM and 23 µM | [7] 42.3 µM and 43.4 µM

c1ccc(B(c2ccccc2)c2ccccc2)cc1
inactive: [1] | [2] | [4] | [5] | [6] | [7] | [12] | [13]
active: [8] 29.2 µM | [9] 90.1 µM | [10] 50 µM | [11] 53.8 µM

CCCCNc1ccccc1
inactive: [1] | [2] | [3] | [4] | [5] | [7]

CCCCCCOC(=O)c1ccccc1
inactive: [1] | [2] | [4] | [5] | [6] | [7] | [12]

Nc1cc(Cl)c(N)c(Cl)c1
inactive: [1] | [2] | [4] | [7]

C(=C(c1ccccc1)c1ccccc1)c1ccccc1
active: [15] 0.272 µM | [16] 0.0504 µM | [17] 0.0249 µM | [20] 0.198 µM
inactive: [1] | [2] | [4] | [5] | [6] | [14] | [13] | [18] | [19]

Cc1ccc(S(=O)(=O)NCl)cc1
inactive: [1] | [2] | [3] | [4] | [5] | [6] | [7]

Source: PubChem BioAssay (EPA / NIEHS)
